Results on 39 sequences are retold here after article PMC7862700, “An all-to-all approach to the identification of sequence-specific readers for epigenetic DNA modifications on cytosine”.

Chain of ELF4 (Q99607 whole entry): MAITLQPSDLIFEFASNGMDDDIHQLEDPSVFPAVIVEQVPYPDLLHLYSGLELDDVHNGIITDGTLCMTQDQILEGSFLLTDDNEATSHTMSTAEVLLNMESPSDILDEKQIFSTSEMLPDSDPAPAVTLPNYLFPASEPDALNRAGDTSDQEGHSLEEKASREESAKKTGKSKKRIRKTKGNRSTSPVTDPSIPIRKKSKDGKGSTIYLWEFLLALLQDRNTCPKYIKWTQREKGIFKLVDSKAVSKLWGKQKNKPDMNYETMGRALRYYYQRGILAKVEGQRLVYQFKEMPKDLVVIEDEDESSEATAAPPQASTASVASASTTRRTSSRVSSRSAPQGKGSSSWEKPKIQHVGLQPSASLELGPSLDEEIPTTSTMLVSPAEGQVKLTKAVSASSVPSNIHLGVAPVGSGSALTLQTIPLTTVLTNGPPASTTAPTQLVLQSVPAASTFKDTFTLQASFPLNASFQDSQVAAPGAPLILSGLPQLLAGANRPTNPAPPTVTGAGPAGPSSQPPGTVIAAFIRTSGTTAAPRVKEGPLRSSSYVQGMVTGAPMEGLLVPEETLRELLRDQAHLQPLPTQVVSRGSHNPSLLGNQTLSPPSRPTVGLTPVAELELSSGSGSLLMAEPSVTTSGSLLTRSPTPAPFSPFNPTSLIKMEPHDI

One assay deals with HSF1 (Homo sapiens, UniProt Q00613 1-529). Put plainly: DAPPL (digital affinity profiling via proximity ligation, sequencing); 10 mM Tris-HCl pH 7.5, 50 mM NaCl, 1 mM DTT, 4% glycerol, room temperature, 30 min; GST-TFs on glutathione beads, 16-mer random dsDNA library, 0.1% formaldehyde crosslink after washing; high values mean tight binding. The settings on record: protein: recombinant; tags: N-terminal GST; chain copies: 3; dsDNA, one strand shown. An outline of the steps: (§1)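 Human transcription factors carrying a GST fusion were produced in yeast, bound to glutathione beads, tagged with DNA barcodes and pooled together with a tag-only sample. Each pool was held with 200 nmole of a random double-stranded 16-mer DNA library in Tris/NaCl/DTT/glycerol buffer for 30 min at room temperature, then washed, crosslinked in 0.1% formaldehyde, proximity-ligated with BsaI/T4 ligase (1 h, 37 °C), PCR-amplified and sequenced on an Illumina NextSeq500. Binding signal is the read frequency of each hexamer for a given factor divided by its frequency in the tag-only sample.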
Chain of HSF1 (Q00613 whole entry, the tested form may be a part): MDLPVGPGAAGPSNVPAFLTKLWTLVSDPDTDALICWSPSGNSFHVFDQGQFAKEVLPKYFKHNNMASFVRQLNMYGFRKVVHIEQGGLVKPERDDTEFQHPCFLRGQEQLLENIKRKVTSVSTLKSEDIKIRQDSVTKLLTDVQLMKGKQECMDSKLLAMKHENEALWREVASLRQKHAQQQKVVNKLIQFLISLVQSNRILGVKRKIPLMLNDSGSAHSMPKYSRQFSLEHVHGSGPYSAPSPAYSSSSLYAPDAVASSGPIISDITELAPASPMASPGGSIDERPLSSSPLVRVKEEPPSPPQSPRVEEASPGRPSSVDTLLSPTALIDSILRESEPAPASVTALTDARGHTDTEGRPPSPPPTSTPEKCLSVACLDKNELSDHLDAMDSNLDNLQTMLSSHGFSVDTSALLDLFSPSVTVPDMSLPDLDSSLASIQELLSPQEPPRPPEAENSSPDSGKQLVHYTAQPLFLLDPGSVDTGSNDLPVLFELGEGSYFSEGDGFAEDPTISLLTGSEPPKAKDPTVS
As to TTTGTG, the binding signal is 1.12 fold enrichment (6-mer frequency, TF over GST control).
On to AATTCA, for which the binding signal is 1.34 fold enrichment (6-mer frequency, TF over GST control).
Same read-out and setting: next, TTGCTC: 1.3 fold enrichment (6-mer frequency, TF over GST control); CTAAAC: 1.26 fold enrichment (6-mer frequency, TF over GST control).
Still for that read-out and setting: as for TAGGCT, the figure is 1.45 fold enrichment (6-mer frequency, TF over GST control).
The same measure, in the same setting: as for CCTCTG, the figure is 1.39 fold enrichment (6-mer frequency, TF over GST control).
Turning to TGTCTA, the binding signal was 1.15 fold enrichment (6-mer frequency, TF over GST control).
Turning to TTCACC, the binding signal is 1.14 fold enrichment (6-mer frequency, TF over GST control).
Consider ATCTAC, for which the binding signal was 1.43 fold enrichment (6-mer frequency, TF over GST control).
Same read-out and setting: next, CACTAT: 1.05 fold enrichment (6-mer frequency, TF over GST control); TAATCC: 4.27 fold enrichment (6-mer frequency, TF over GST control); AAAGAT: 1.67 fold enrichment (6-mer frequency, TF over GST control).
In the case of CGTCTT, the binding signal was 1.31 fold enrichment (6-mer frequency, TF over GST control).
The same measure, in the same setting: next, ACTGAA: 1.08 fold enrichment (6-mer frequency, TF over GST control); CTCCGC: 1.15 fold enrichment (6-mer frequency, TF over GST control).
On the same count and under the same terms, as for CAACTC, the figure is 1.12 fold enrichment (6-mer frequency, TF over GST control); as for TACAAT, 1.32 fold enrichment (6-mer frequency, TF over GST control); as for CCATCT, 1.31 fold enrichment (6-mer frequency, TF over GST control).
On the same count and under the same terms, as for TCCCCG, the figure is 1.16 fold enrichment (6-mer frequency, TF over GST control); as for ACTCTA, 1.63 fold enrichment (6-mer frequency, TF over GST control); as for CCCTCC, 1.22 fold enrichment (6-mer frequency, TF over GST control).
On to ATATTC, for which the binding signal was 2.2 fold enrichment (6-mer frequency, TF over GST control).
On the same count and under the same terms, next, CGCTTA: 1.53 fold enrichment (6-mer frequency, TF over GST control).
On the same count and under the same terms, next, ACGTTA: 1.04 fold enrichment (6-mer frequency, TF over GST control).
Still for that read-out and setting: next, GCCTTT: 1.24 fold enrichment (6-mer frequency, TF over GST control); TTCGAG: 4.43 fold enrichment (6-mer frequency, TF over GST control).
Take CTGAGC: the binding signal is 1.09 fold enrichment (6-mer frequency, TF over GST control).
The same measure, in the same setting: next, AATTCT: 2.25 fold enrichment (6-mer frequency, TF over GST control); CCTGAA: 1.54 fold enrichment (6-mer frequency, TF over GST control); TAACTT: 1.28 fold enrichment (6-mer frequency, TF over GST control).
Same read-out and setting: next, CTCATC: 1.27 fold enrichment (6-mer frequency, TF over GST control); TCTCAT: 1.29 fold enrichment (6-mer frequency, TF over GST control).
On the same count and under the same terms, next, TGATGA: 1.16 fold enrichment (6-mer frequency, TF over GST control); TTAAAT: 1.85 fold enrichment (6-mer frequency, TF over GST control).
Turning to TTTCAA, the binding signal is 1.23 fold enrichment (6-mer frequency, TF over GST control).
With ATATGG, the binding signal is 1.17 fold enrichment (6-mer frequency, TF over GST control).
On the same count and under the same terms, as for ACTTGG, the figure is 1.09 fold enrichment (6-mer frequency, TF over GST control).
The same measure, in the same setting: next, CACATT: 1.14 fold enrichment (6-mer frequency, TF over GST control); TCCTGA: 1.57 fold enrichment (6-mer frequency, TF over GST control).

In a further assay the target is T1, SPIC (Homo sapiens, UniProt Q8N5J4 1-248).
T1 sequence: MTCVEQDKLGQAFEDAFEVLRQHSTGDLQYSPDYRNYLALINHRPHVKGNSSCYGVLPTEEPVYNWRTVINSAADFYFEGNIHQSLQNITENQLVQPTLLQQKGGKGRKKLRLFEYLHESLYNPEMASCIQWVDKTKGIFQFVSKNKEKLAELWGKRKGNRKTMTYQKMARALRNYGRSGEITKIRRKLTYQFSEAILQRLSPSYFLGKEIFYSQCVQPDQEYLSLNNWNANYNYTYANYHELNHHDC
The description is as above. As to conditions: protein: recombinant; tags: N-terminal GST; dsDNA, one strand shown. An outline of the steps:
as §1
Take TTTGTG: the binding signal is 1.15 fold enrichment (6-mer frequency, TF over GST control).
On the same count and under the same terms, next, AATTCA: 1.32 fold enrichment (6-mer frequency, TF over GST control); TTGCTC: 1.34 fold enrichment (6-mer frequency, TF over GST control).
The same measure, in the same setting: as for CTAAAC, the figure is 1.18 fold enrichment (6-mer frequency, TF over GST control); as for TAGGCT, 1.29 fold enrichment (6-mer frequency, TF over GST control).
Consider CCTCTG, for which the binding signal is 1.44 fold enrichment (6-mer frequency, TF over GST control).
Same read-out and setting: next, TGTCTA: 1.35 fold enrichment (6-mer frequency, TF over GST control); TTCACC: 1.34 fold enrichment (6-mer frequency, TF over GST control); ATCTAC: 1.34 fold enrichment (6-mer frequency, TF over GST control).
Same read-out and setting: next, CACTAT: 1.2 fold enrichment (6-mer frequency, TF over GST control); TAATCC: 1.14 fold enrichment (6-mer frequency, TF over GST control); AAAGAT: 1.22 fold enrichment (6-mer frequency, TF over GST control).
Same read-out and setting: as for CGTCTT, the figure is 1.38 fold enrichment (6-mer frequency, TF over GST control); as for ACTGAA, 1.31 fold enrichment (6-mer frequency, TF over GST control).
As for CTCCGC, the binding signal is 1.51 fold enrichment (6-mer frequency, TF over GST control).
Same read-out and setting: as for CAACTC, the figure is 1.33 fold enrichment (6-mer frequency, TF over GST control); as for TACAAT, 1.25 fold enrichment (6-mer frequency, TF over GST control); as for CCATCT, 1.35 fold enrichment (6-mer frequency, TF over GST control).
On the same count and under the same terms, next, TCCCCG: 1.04 fold enrichment (6-mer frequency, TF over GST control); ACTCTA: 1.63 fold enrichment (6-mer frequency, TF over GST control); CCCTCC: 1.73 fold enrichment (6-mer frequency, TF over GST control).
The same measure, in the same setting: as for ATATTC, the figure is 1.3 fold enrichment (6-mer frequency, TF over GST control); as for CGCTTA, 1.22 fold enrichment (6-mer frequency, TF over GST control); as for ACGTTA, 1.18 fold enrichment (6-mer frequency, TF over GST control).
Take GCCTTT: the binding signal is 1.56 fold enrichment (6-mer frequency, TF over GST control).
Turning to TTCGAG, the binding signal was 1.13 fold enrichment (6-mer frequency, TF over GST control).
The same measure, in the same setting: next, CTGAGC: 1.08 fold enrichment (6-mer frequency, TF over GST control).
Turning to AATTCT, the binding signal is 1.3 fold enrichment (6-mer frequency, TF over GST control).
Turning to CCTGAA, the binding signal was 1.28 fold enrichment (6-mer frequency, TF over GST control).
The same measure, in the same setting: next, TAACTT: 1.56 fold enrichment (6-mer frequency, TF over GST control); CTCATC: 1.49 fold enrichment (6-mer frequency, TF over GST control); TCTCAT: 1.46 fold enrichment (6-mer frequency, TF over GST control).
Still for that read-out and setting: as for TGATGA, the figure is 1.14 fold enrichment (6-mer frequency, TF over GST control); as for TTAAAT, 1.21 fold enrichment (6-mer frequency, TF over GST control).
Turning to TTTCAA, the binding signal is 1.33 fold enrichment (6-mer frequency, TF over GST control).
On the same count and under the same terms, as for ATATGG, the figure is 1.41 fold enrichment (6-mer frequency, TF over GST control).
On the same count and under the same terms, next, ACTTGG: 1.27 fold enrichment (6-mer frequency, TF over GST control); CACATT: 1.26 fold enrichment (6-mer frequency, TF over GST control); TCCTGA: 1.32 fold enrichment (6-mer frequency, TF over GST control).

The target of a further assay is ELF4 (Homo sapiens, UniProt Q99607 1-663). Described as above. As to conditions: protein: recombinant; tags: N-terminal GST; dsDNA, one strand shown. An outline of the steps:
as §1
TTTGTG: the binding signal is 1.19 fold enrichment (6-mer frequency, TF over GST control).
The same measure, in the same setting: as for AATTCA, the figure is 1.33 fold enrichment (6-mer frequency, TF over GST control); as for TTGCTC, 1.24 fold enrichment (6-mer frequency, TF over GST control); as for CTAAAC, 1.26 fold enrichment (6-mer frequency, TF over GST control).
The same measure, in the same setting: next, TAGGCT: 1.2 fold enrichment (6-mer frequency, TF over GST control).
Still for that read-out and setting: as for CCTCTG, the figure is 1.66 fold enrichment (6-mer frequency, TF over GST control); as for TGTCTA, 1.2 fold enrichment (6-mer frequency, TF over GST control); as for TTCACC, 1.44 fold enrichment (6-mer frequency, TF over GST control).
As for ATCTAC, the binding signal is 1.27 fold enrichment (6-mer frequency, TF over GST control).
On the same count and under the same terms, as for CACTAT, the figure is 1.26 fold enrichment (6-mer frequency, TF over GST control).
On to TAATCC, for which the binding signal was 1.23 fold enrichment (6-mer frequency, TF over GST control).
For the sequence AAAGAT, the binding signal was 1.24 fold enrichment (6-mer frequency, TF over GST control).
On the same count and under the same terms, next, CGTCTT: 1.38 fold enrichment (6-mer frequency, TF over GST control).
Same read-out and setting: next, ACTGAA: 1.13 fold enrichment (6-mer frequency, TF over GST control).
Same read-out and setting: next, CTCCGC: 1.67 fold enrichment (6-mer frequency, TF over GST control).
With CAACTC, the binding signal was 1.27 fold enrichment (6-mer frequency, TF over GST control).
Same read-out and setting: as for TACAAT, the figure is 1.26 fold enrichment (6-mer frequency, TF over GST control); as for CCATCT, 1.25 fold enrichment (6-mer frequency, TF over GST control); as for TCCCCG, 1.22 fold enrichment (6-mer frequency, TF over GST control).
The same measure, in the same setting: next, ACTCTA: 1.41 fold enrichment (6-mer frequency, TF over GST control).
Same read-out and setting: next, CCCTCC: 1.58 fold enrichment (6-mer frequency, TF over GST control); ATATTC: 1.29 fold enrichment (6-mer frequency, TF over GST control); CGCTTA: 1.29 fold enrichment (6-mer frequency, TF over GST control).
Take ACGTTA: the binding signal is 1.11 fold enrichment (6-mer frequency, TF over GST control).
Same read-out and setting: as for GCCTTT, the figure is 1.36 fold enrichment (6-mer frequency, TF over GST control).
For TTCGAG, the binding signal was 1.29 fold enrichment (6-mer frequency, TF over GST control).
The same measure, in the same setting: as for CTGAGC, the figure is 1.19 fold enrichment (6-mer frequency, TF over GST control); as for AATTCT, 1.33 fold enrichment (6-mer frequency, TF over GST control).
Still for that read-out and setting: next, CCTGAA: 1.31 fold enrichment (6-mer frequency, TF over GST control).
Still for that read-out and setting: next, TAACTT: 1.33 fold enrichment (6-mer frequency, TF over GST control).
For the sequence CTCATC, the binding signal is 1.35 fold enrichment (6-mer frequency, TF over GST control).
The same measure, in the same setting: next, TCTCAT: 1.25 fold enrichment (6-mer frequency, TF over GST control); TGATGA: 1.44 fold enrichment (6-mer frequency, TF over GST control); TTAAAT: 1.14 fold enrichment (6-mer frequency, TF over GST control).
In the case of TTTCAA, the binding signal was 1.34 fold enrichment (6-mer frequency, TF over GST control).
Still for that read-out and setting: next, ATATGG: 1.35 fold enrichment (6-mer frequency, TF over GST control); ACTTGG: 1.31 fold enrichment (6-mer frequency, TF over GST control).
Same read-out and setting: as for CACATT, the figure is 1.16 fold enrichment (6-mer frequency, TF over GST control); as for TCCTGA, 1.39 fold enrichment (6-mer frequency, TF over GST control).
